Shn3 inh set2 = reduction of Shn3 3'UTR firefly luciferase signal, primary screen, Schnurri-3 inhibitor project, cell-based, Clone20 osteoblasts, set 2. Clone20 osteoblast Shn3 3'UTR firefly luciferase, 24 h. inhibition, % at 12.5 µM. 360,000 compounds, 0.52% hits. AID 588674, 2011;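 active means mean inhibition of at least 75% with every replicate also reaching 75%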;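 further: 0% = median of neutral control wells and 100% = pilot-screen positive control compound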
HIF-2a block = HIF-2a reporter inhibitors, primary screen, luminescence, 786-0 RCC cells | 786-0 RCC cells HIF-2a reporter, luciferase luminescence, overnight | inhibition, % at 18.8 µM | 360,000 compounds, 0.72% hits;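 active means inhibition of the luminescence signal of 40% or more relative to plate controls, in a single-dose primary screen at 18.75 µM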
LMP1 NFkB inh = EBV LMP1-driven NF-kappaB luciferase reporter inhibitors, primary screen, cell-based, luminescence, single point. inhibition, % at 12.5 µM. LMP1-induced NF-kappaB luciferase reporter cells. 350,000 compounds, 0.69% hits. AID 504558, 2011; in the data active means inhibition above about 41%;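 further: 0% = neutral control wells and 100% = reference inhibitor control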
PAX8 reporter = inhibitors of PAX8-driven TPO luciferase reporter, primary screen, RMG-I cells, single concentration | AID 652154, 2013 | SteadyGlo, 24 h | 360,000 compounds, 1.2% hits | inhibition, % at 12.6 µM;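 active means mean replicate inhibition at least 60% with every replicate also reaching 60%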;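 further: luciferase light reporting Pax8 driven TPO promoter activity; plate controls were median of neutral control wells for no effect and mitoxantrone controls for full effect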
Peg3 prom inh = Peg3 promoter-driven luciferase inhibitors, primary screen, cell-based, HeLa, luciferase luminescence; HeLa PEG-Prom luciferase reporter, overnight; inhibition, % at 20 µM; 360,000 compounds, 1.7% hits;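 active means inhibition of at least 50% at 20 µM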
TRPM1 prom inh = inhibitors of MITF-dependent TRPM1 promoter reporter, primary screen, cell-based, SK-MEL-5, single point, luciferase | SK-MEL-5 TRPM1 promoter luciferase, 24 h | inhibition, % at 12.5 µM | 330,000 compounds, 0.83% hits | AID 488899, 2010;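 active means mean inhibition across replicates of 60% or more, whatever share of single replicates reaches that level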
Active calls of the source: *; ! = not active in a repeat. The list is not random: actives were taken first. Their share in the collection is about 2.8%.

CCN=C1S/C(=C\c2cn(CC(=O)NCc3ccco3)c3ccccc23)C(=O)N1CC was read as Shn3 inh set2 60, HIF-2a block 5, LMP1 NFkB inh 3, PAX8 reporter 78*, Peg3 prom inh 31 and TRPM1 prom inh 48.
Screening Cc1ccc(NC2=C/C(=N/S(=O)(=O)c3cccs3)c3ccccc3C2=O)cc1 returned Shn3 inh set2 97*, HIF-2a block -152, LMP1 NFkB inh 80*, PAX8 reporter 53, Peg3 prom inh -88 and TRPM1 prom inh 105*.
COc1ccc(S(=O)(=O)Nc2ccc3c(c2)CC(=O)N([C@@H](C)CO)C[C@H](C)[C@@H](CN(C)C(=O)Nc2c(C)noc2C)O3)cc1 was read as PAX8 reporter -5.
CNC[C@@H]1Oc2cc(C#Cc3ccncc3)ccc2S(=O)(=O)N([C@@H](C)CO)C[C@H]1C was read as PAX8 reporter -17.
For CN1CCN(C(=O)C[C@H]2CC[C@H]3[C@@H](COC[C@H](O)CN3Cc3cccc(-c4ccncc4)c3)O2)CC1 the results were PAX8 reporter 7.
`CCC1CCCCN1S(=O)(=O)c1ccc(NC(=O)c2ccncc2)cc1` (centres undefined) gave Shn3 inh set2 88*, HIF-2a block 13, LMP1 NFkB inh 18, PAX8 reporter 12, Peg3 prom inh 9 and TRPM1 prom inh 24.
`Cn1cc(C2=C(c3ccc(Cl)cc3Cl)C(=O)NC2=O)c2ccccc21` gave Shn3 inh set2 9, HIF-2a block -55, LMP1 NFkB inh -80, PAX8 reporter 92*, Peg3 prom inh 45 and TRPM1 prom inh 7.
`C[C@H]1CCCCO[C@@H](CN(C)Cc2ccc(C(F)(F)F)cc2)[C@@H](C)CN([C@@H](C)CO)C(=O)c2cc(NC(=O)Nc3ccc4c(c3)OCO4)ccc2O1` gave PAX8 reporter 80*.
`Cc1ccc(C(C)C)c(OCC(=O)NC(=S)Nc2ccccc2N2CCOCC2)c1` gave Shn3 inh set2 -9, HIF-2a block 10, LMP1 NFkB inh 31, PAX8 reporter -11, Peg3 prom inh 13 and TRPM1 prom inh 29.
For CCN1CCN(c2ccc(NC(=O)c3ccc(F)cc3)cc2Cl)CC1 the results were Shn3 inh set2 -55, HIF-2a block -4, LMP1 NFkB inh -8, PAX8 reporter 0, Peg3 prom inh -8 and TRPM1 prom inh -5.
Cc1cc(=O)[nH]c(SCC(=O)c2ccc3c(c2)NC(=O)CO3)n1 was read as Shn3 inh set2 -68, HIF-2a block 7, LMP1 NFkB inh -8, PAX8 reporter -7, Peg3 prom inh 15 and TRPM1 prom inh -5.
Screening Cc1noc(C)c1NC(=O)Nc1ccc2c(c1)CC(=O)N([C@H](C)CO)C[C@H](C)[C@H](CN(C)S(=O)(=O)c1cccs1)O2 returned PAX8 reporter -13.
Screening CN1[C@@H]2Cn3c(ccc(-c4ccccc4)c3=O)[C@H]1[C@@H](C(=O)NC1CCCCC1)[C@@H]2CO returned PAX8 reporter 89*.
CNC[C@@H]1Oc2cc(C#CC3CCCCC3)ccc2S(=O)(=O)N([C@H](C)CO)C[C@H]1C was read as PAX8 reporter -63.
`Cc1ccccc1-c1ccc([C@@H]2[C@H](CO)N3CCCCN(C(=O)Nc4ccc(F)cc4)C[C@@H]23)cc1` gave PAX8 reporter 47.
Screening NC(=O)N/N=C1\c2ccccc2-c2c(C(N)=O)cccc21 returned Shn3 inh set2 11, HIF-2a block 15, LMP1 NFkB inh -6, PAX8 reporter 12 and Peg3 prom inh -2.
Cc1ccc(S(=O)(=O)Nc2ccc3c(c2)C(=O)N([C@@H](C)CO)C[C@H](C)[C@@H](CN(C)Cc2ccc(C(F)(F)F)cc2)OCCCC[C@@H](C)O3)cc1 was read as PAX8 reporter 97*.
C[C@H]1CN([C@@H](C)CO)C(=O)Cc2cc(NC(=O)CCN3CCOCC3)ccc2O[C@@H]1CN(C)Cc1ccc(C(=O)Nc2ccccc2N)cc1 was read as PAX8 reporter -12.
`COc1ccc(-n2c(-c3ccc(Cl)cc3)c[n+]3c2CCc2ccccc2-3)cc1` gave Shn3 inh set2 76, HIF-2a block 34, LMP1 NFkB inh 4, PAX8 reporter 94*, Peg3 prom inh 16 and TRPM1 prom inh 45.
`O=C(N/N=C(\c1ccccc1)c1cccnc1)c1ccc(O)cc1` gave Shn3 inh set2 -5, HIF-2a block -4, LMP1 NFkB inh -8, PAX8 reporter -11, Peg3 prom inh 15 and TRPM1 prom inh -2.
`CN(C)S(=O)(=O)c1ccc(C(=O)/C=C/c2cccnc2)cc1` gave Shn3 inh set2 63, HIF-2a block 27, LMP1 NFkB inh 2, PAX8 reporter 1, Peg3 prom inh 100* and TRPM1 prom inh -4.
Screening COc1ccccc1S(=O)(=O)N(C)C[C@H]1OCc2ccccc2-c2ccccc2C(=O)N([C@H](C)CO)C[C@@H]1C returned PAX8 reporter 3.
O=C(NNC(=O)C(c1ccccc1)c1ccccc1)c1ccccn1 was read as Shn3 inh set2 93*, HIF-2a block 18, LMP1 NFkB inh 26, PAX8 reporter 51, Peg3 prom inh 28 and TRPM1 prom inh 50.
COc1cnc(-c2ccccn2)nc1NC(C)C was read as Shn3 inh set2 92*, HIF-2a block -12, LMP1 NFkB inh -7, PAX8 reporter 59, Peg3 prom inh 36 and TRPM1 prom inh 66*.
Screening COc1cc(NC(=O)c2cc3cccc(OC)c3o2)cc(C(=O)Nc2cccc(C(F)(F)F)c2)c1 returned Shn3 inh set2 50, HIF-2a block 6, LMP1 NFkB inh 13, PAX8 reporter 92*, Peg3 prom inh 41 and TRPM1 prom inh 51.
Screening NC(Cc1ccc(Cl)cc1)c1csc(Nc2ccc(-c3ccccc3)nn2)n1 (centres undefined) returned Shn3 inh set2 9, HIF-2a block 0, PAX8 reporter -10 and Peg3 prom inh 99*.
For CC(C)NC(=O)N1[C@@H]2CN(C(=O)Nc3cccc(Cl)c3)c3ccccc3[C@@H]2[C@@H]1CO the results were PAX8 reporter -12.
`CCC(=O)Nc1ccc2c(c1)C(=O)N(C)C[C@H](OC)[C@H](C)CN(Cc1ccncc1)[C@@H](C)CO2` gave PAX8 reporter 14.

Screens (PubChem)
